# Test results reported in PubChem BioAssay AID624256 (NMMLSC, 2012).
# Screen size: about 360,000 compounds; about 3,700 (1%) were called active. About 2% were inconclusive and are not listed. The sample holds actives, similar compounds and a random draw of the others, so the mix is not that of the screen.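 Rule for the calls: active = normalized GFP-positive differentiation at or above the plate's own cutoff, the solvent-only control mean plus 3 SD; inconclusive = no clear call, values can overlap the other calls; inactive = the rest.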
# Assay: HoxA9-arrested leukemia cell differentiation promoters – flow cytometry, MLPCN library, primary screen (AID 624256);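 for GFP+ MAC1+ double positive: cells exposed to compound for four days before flow analysis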;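 for normalized GFP-positive differentiation: cells exposed to compound for four days before flow analysis; 0% = DMSO wells and 100% = fulvestrant positive control at 5 µM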
# Details: ER-HoxA9 myeloid progenitors, lysozyme-GFP differentiation, at 10 µM; GFP+ MAC1+ double positive: measured here: differentiation confirmed by MAC1 staining, stronger effect = higher value; normalized GFP-positive differentiation: stronger effect = higher value
SMILES,GFP+ MAC1+ double positive,normalized GFP-positive differentiation,outcome
CC(OC(=O)c1ccc(Cl)cc1O)C(=O)NCCC1=CCCCC1 (centres undefined),0.3%,,inactive
CC1=C(C(N)=O)C(c2ccc3c(c2)OCO3)n2nc(-c3cccc(C)c3)nc2N1 (centres undefined),2%,8.9% (active),
CCc1nc2c(OCCOc3ccccc3)cccn2c1N(C)C(=O)c1cccs1,0.5%,,inactive
Cc1noc(C)c1COC(=O)c1cc2ccccc2cc1O,1.2%,,inactive
Cc1ccccc1OCC(=O)NCC(=O)OCC(=O)c1ccc2ccccc2c1,3.6%,24.5% (active),
O=C(Nc1cccc(F)c1)c1cc(-c2ccco2)nc2ccccc12,0.5%,,inactive
c1ccc2c(c1)CSc1sccc1C2=C1CCNCC1,4.3%,87.9% (active),
O=C(N[C@H]1CC[C@H](CC(=O)N2CCCCC2)O[C@@H]1CO)c1cccc(F)c1,1.6%,,inactive
Cc1cc(NC(C)C)n2c(nc3ccccc32)c1C#N,1%,,inactive
COC(=O)[C@]12CCCCC=C1N(Cc1ccc3c(c1)OCO3)C(=O)[C@H](CC(=O)NCc1cccs1)C2,0.4%,,inactive
Cc1cccc(C)c1NC(=O)C(c1cccc(F)c1)N1CCN(C)CC1 (centres undefined),2.3%,,inactive
Cc1cc(=O)oc(C)c1C(=O)NCCN(C)Cc1ccccc1,0.6%,,inactive
CCN1CCCC1CNC(=O)c1cc2c(=O)n(C)c3ccccc3c2n1C (centres undefined),0.5%,,inactive
CC(C)NC(=O)N1Cc2cc(C(=O)NCC(F)(F)F)nc(-c3cccc(-c4cc5ccccc5o4)c3)c2[C@@H]1CCO,1.5%,,inactive
COc1cc(N=Cc2c(O)[nH]c3ccccc23)cc(OC)c1OC,16.7%,15.8% (active),
CC(C)(C)NC(=O)NC(=O)COC(=O)CCC1CCCCC1,0.5%,,inactive
Cc1nc2c(OCc3ccc(Cl)cc3Cl)cccn2c1N(C)CC1CC1,0.6%,,inactive
NNC(=O)c1ccc(COCC(F)(F)C(F)F)cc1,0.4%,,inactive
CC(C)CNC(=O)COC(=O)/C=C/c1ccco1,0.7%,,inactive
Cc1ccc(-c2c(N)nc3ncccn23)cc1,1.5%,,inactive
Cn1c(C(=O)NCCCN2CCN(c3cccc(Cl)c3)CC2)cc2c(=O)n(C)c3ccccc3c21,11.3%,36.1% (active),
CO[C@@H]1CN(C)C(=O)c2cc(NC(=O)Nc3cc(F)ccc3F)ccc2OC[C@H](C)N(C(=O)c2ccccn2)C[C@@H]1C,1.3%,,inactive
CN1OC[C@@H]2CN(S(=O)(=O)c3cccc4ccccc34)[C@H](c3ccc(N4CCCCC4)cc3)C[C@@H]21,0.8%,,inactive
COC(=O)C(C)NC(=O)COc1ccc2ccccc2c1 (centres undefined),1.3%,,inactive
COc1ccc(CN(Cc2ccc(OC)cc2)C(=O)c2cccs2)cc1,0.3%,,inactive
O=C(Cc1csc(Nc2nc(=S)[nH]c3ccccc23)n1)NCCCN1CCN(c2cccc(Cl)c2)CC1,1%,,inactive

SMILES,GFP+ MAC1+ double positive,normalized GFP-positive differentiation,outcome
O=c1oc2ccccc2c(=O)c2ccccc12,1.6%,,inactive
CCOc1nc(NCCN2CCOCC2)nc(Nc2ccc(C)cc2)n1,0.6%,,inactive
CCOC(=O)C1=CC[C@@H](c2ccncc2)N(S(=O)(=O)c2ccc(C)cc2)C1,1.2%,,inactive
Cc1nc(Nc2ccc3c(c2)OCCO3)c2nnn(Cc3ccccc3Cl)c2n1,18.1%,21.9% (active),
CCOC1=C2[C@@H](CN(S(=O)(=O)c3ccc(C)cc3)[C@H]2c2ccccc2F)[C@H]2C(=O)N(Cc3ccccc3)C(=O)[C@H]2C1,1.5%,,inactive
CCCN(CCC)c1nc2c(C)cccn2c(=O)c1/C=C1/SC(=S)N(Cc2ccco2)C1=O,9.4%,389% (active),
Cc1ccc(NS(=O)(=O)c2cc3c(cc2Br)NC(=O)CO3)cc1C,2.1%,,inactive
CCN(CC)C(=O)CSC(Nc1cccc(F)c1)=C(C#N)C#N,2.2%,143% (active),
CCOc1ccc(CC(=O)NCCS(=O)(=O)N2CCN(c3ccccc3)CC2)cc1,0.6%,,inactive
Cc1[nH]c2ccccc2c1C(=O)COC(=O)c1c(-c2ccccc2)noc1C,0.6%,,inactive
C[C@@H]1CN([C@@H](C)CO)C(=O)c2cc(NC(=O)C3CC3)ccc2O[C@H]1CN(C)C,1.9%,,inactive
Cc1ccc(S(=O)(=O)N2CC3C(=O)C[C@@H](c4ccccc4Cl)N(S(=O)(=O)c4ccc(C)cc4)C3CC2c2ccccc2)cc1 (some centres undefined),1.9%,,inactive
COc1ccc(S(=O)(=O)NCCCCOc2ccc(Cl)cc2)cc1,0.7%,,inactive
CC(C)CNC(=O)C1(C)CCCN1C(=O)CSc1ccccc1 (centres undefined),1.4%,,inactive
CN(CC(=O)Nc1cccc(F)c1)C(=O)CC1CCCC1,0.8%,,inactive
CSc1ccc(CN2CCC2(C)C(=O)Nc2ccc(C)c(O)c2)cc1 (centres undefined),0.4%,,inactive
CCCCCNC(=O)C(c1ccc(OC)cc1)n1c(=O)c(-c2ccccc2)nc2ccccc21 (centres undefined),2.6%,,inactive
N#CCCN(C(=O)COC(=O)c1ccc2c(c1)OCCO2)c1ccccc1,0.7%,,inactive
CCCc1nc2ccccc2n1C(C)C(=O)NC(C)(C)C (centres undefined),3.7%,,inactive
CCOc1ccc2[nH]c(=S)sc2c1,0%,,inactive
C/C(=N\NC(=O)c1ccc(CSc2nc(C)cc(C)n2)cc1)C1CCCCC1,1.3%,21.9% (active),
CNC(=S)NNC(=O)c1oc2nc(-c3ccccc3)cc(-c3ccco3)c2c1N,2.3%,,inactive
COc1ccc(CC(N)c2csc(NC(=O)Cc3ccccc3)n2)cc1 (centres undefined),0.8%,,inactive
Cc1ccc(C(=O)Nc2ncccc2C)cc1S(=O)(=O)N1CCOCC1,0.8%,,inactive
COc1ccc(S(=O)(=O)N[C@@H]2C=C[C@@H](CC(=O)N3CCc4ccccc4C3)O[C@@H]2CO)cc1,1.9%,,inactive
Oc1ccc2ccc3cccc[n+]3c2c1,0.9%,10.9% (active),
